# Source: PubChem
# ADAM10 inh: inhibitors of human ADAM10; inhibition, % at 7 µM; actives 0.62% (n = 370,000); O14672; recombinant ADAM10, EDANS/DABCYL FRET peptide cleavage, 3 h;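 active = inhibition above a per-campaign cutoff equal to the mean of compounds falling between control-based bounds plus 3 SD, cut at about 20% in these data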;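 also: 0% = DMSO wells while the 100% control is not disclosed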
# PLC-gamma1 inh: blocks human PLC-gamma1 enzyme activity; purified PLC-gamma1, fluorogenic substrate, fluorescence; actives 0.84% (n = 370,000); inhibition, % at 12.2 µM; in the data active = inhibition above about 9.5%
# KLK7 zymogen act: proKLK7 (human) activation, primary screen. P49862. purified proKLK7, EDANS-DABCYL substrate fluorescence; 100% is mature enzyme control, 0% vehicle. activation, % at 7 µM. actives 0.9% (n = 370,000);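 active = activation above the mean of all tested compounds plus 3 SD, computed per campaign excluding outliers beyond control limits, cut at about 13% in these data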
# PLCb3 inh: inhibitors of human phospholipase C beta3; Q01970; Purified PLC-beta3, fluorogenic substrate, fluorescence; inhibition, % at 12.2 µM; actives 0.18% (n = 370,000); AID 720704; in the data active = inhibition above about 11%;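 also: 0% = median of compound wells on plate and 100% = full blocker control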
# ADAM17 inh: inhibits human ADAM17; recombinant ADAM17, EDANS/DABCYL FRET peptide cleavage; inhibition, % at 6.95 µM; P78536; actives 0.83% (n = 370,000);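 active = inhibition above the mean of compounds lying between control limits plus 3 SD, set per campaign, cut at about 8.5% in these data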;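 also: 0% = DMSO-only wells as the low control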
# proKLK7 act conf: proKLK7 activation, confirmation. shares compounds with KLK7 zymogen act. purified proKLK7, EDANS-DABCYL substrate fluorescence; scaled: vehicle 0, mature enzyme 100. activation, % at 7 µM. actives 68% (n = 3,200);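 active = activation, as change over the incubation, above the mean of all tested compounds plus 3 SD, cut at about 13% in these data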
# EDANS interfere: fluorescence interference counter-screen for KLK7 activators; shares compounds with KLK7 zymogen act; EDANS-DABCYL substrate fluorescence interference, no enzyme, 4 h; solvent 0%, active enzyme control 100%; activation, % at 7 µM; actives 80% (n = 3,200); AID 686952;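 active = activation above the all-compound mean plus 3 SD, ignoring values outside control-based bounds, cut at about 4.8% in these data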;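 also: value is the 4 h activation minus the activation read at time zero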
# Starred values were filed as active, the others as inactive; i = inactive; . = no result shown. The list is not random: actives were taken first. Their share in the collection is about 2.9%.
SMILES,ADAM10 inh,PLC-gamma1 inh,KLK7 zymogen act,PLCb3 inh,ADAM17 inh,proKLK7 act conf,EDANS interfere
CCCc1cc(=O)oc2c3c(cc(OCC(=O)N[C@@H](C)C(=O)O)c12)OC(C)(C)CC3,i,i,49*,i,i,70*,78*
CN(C(=O)c1ccccc1OCC(=O)Nc1ccc(Br)cc1)c1ccccc1,7,0,0,-3,3,.,.
Nc1ccc2c(c1)nnn2-c1ccccc1,i,i,31*,i,-166,45*,44*
Clc1ccc2nc(N3CCNCC3)nc(-c3ccccc3)c2c1,-491,-205,16*,-271,-127,-6,-9
CC(C)CC(=O)Nc1ccc(-c2cn3cccnc3n2)cc1,i,i,70*,i,i,66*,68*
CCCCn1c(=NC(=O)c2ccco2)c(C(=O)OCC)cc2c(=O)n3ccccc3nc21,i,-464,50*,i,i,21*,21*
CCCCc1cc(=O)oc2c3c(cc(OCC(=O)N4CCC[C@H]4C(=O)O)c12)OC(C)(C)CC3,i,i,53*,i,i,57*,62*
CC(=O)N1CC2(NC(=O)c3ccccc3N2)c2ccccc21 (stereo not drawn),i,-333,19*,-403,-435,17*,18*
CCN(CC)CCn1nc2c3c(cccc3c1=O)-c1ccccc1-2,-59,-161,18*,-172,-14,-5,-14
CCOC(=O)CCc1c(C)c2ccc3c(c2oc1=O)CN(CCCO)CO3,i,i,52*,i,i,71*,75*
N#C/C(=C\c1ccncc1)c1nc2c(s1)CCCC2,-484,-288,38*,-377,-130,22*,22*
COc1ccc(NC(=O)CN(C)C(=O)CSc2ccc3c(c2)OCCO3)cc1,2,4,1,-2,5,.,.
CCOc1c2ccc(C(=O)NCc3ccco3)cc2nn1CC,i,-378,22*,-417,-125,19*,20*
COc1ccc(-c2oc3c4c2C(=O)OCCOC4CCC3)cc1 (stereo not drawn),i,-376,15*,i,-200,7,7.8*
O=C(CC(=O)c1ccccc1)Nc1ccccn1,-247,-30,21*,-35,-107,2,2
O=C1O[C@@H](c2ccc(O)cc2)Cc2cccc(O)c21,-135,-160,49*,-269,-30,44*,52*
COCCCNC(=O)/C(C#N)=C/c1c(N2CCN(C)CC2)nc2ccccn2c1=O,i,-154,17*,-215,-331,10,12*
COc1ccccc1-c1coc2c(CN(C)C)c(O)ccc2c1=O,i,i,50*,i,i,78*,70*
COC(=O)C[C@H]1CC[C@H]2[C@H](COc3ccc(NC(=O)c4cccs4)cc3C(=O)N2C)O1,2,5,0,5,-2,.,.
CC(C)OC(=O)CC(=O)CSc1nc2c(cc1C#N)CCCCC2,-95,-61,24*,-79,-20,80*,81*
COC(=O)CNC(=O)CN1c2cccc3cccc(c23)S1(=O)=O,-351,-403,23*,-495,-122,17*,17*
CCN(c1cccc(C)c1)S(=O)(=O)c1ccc2c(c1)CCN2C(C)=O,-5,3,1,0,-1,.,.
CCCCCCn1cc(CN2CC(N3CCN(C4CCN(C)CC4)CC3)CS2(=O)=O)nn1 (stereo not drawn),-16,0,0,1,-1,.,.
Cc1ccc2nc3ccc(N4CCN(C)CC4)nn3c(=O)c2c1,-227,-473,40*,i,-76,12,13*
Cc1[nH]c(=O)c(C#N)c(C)c1Cc1ccc(Cl)cc1Cl,3,0,0,2,-4,.,.
SMILES,ADAM10 inh,PLC-gamma1 inh,KLK7 zymogen act,PLCb3 inh,ADAM17 inh,proKLK7 act conf,EDANS interfere
COC(=O)c1ccc(C(C(=O)NCc2ccccc2)N(Cc2cccs2)C(=O)c2cnccn2)cc1 (stereo not drawn),7,1,0,1,-2,.,.
Nc1ccn([C@@H]2O[C@H](C(=O)NCC(=O)N3CCOCC3)[C@@H](O)[C@H]2O)c(=O)n1,-5,-1,0,3,-4,.,.
Cn1ccc2c(-c3ccc(C(=O)O)cc3)cc3c(c21)C1CCC3O1 (stereo not drawn),i,i,79*,i,i,66*,70*
Cc1cc2[nH]c(=O)c(=O)[nH]c2cc1S(=O)(=O)NCC(C)c1ccccc1 (stereo not drawn),-342,-124,11,-166,-85,.,.
CCCCNC(=O)C[C@H]1C[C@@]2(C(=O)OC)C(=C[C@H](C(C)C)O[C@@H]2C2CC2)N(Cc2ccc3c(c2)OCO3)C1=O,2,1,0,1,-3,.,.
CCN1CCN(c2cc3c(cc2F)c(=O)c(S(=O)(=O)c2ccccc2)cn3C)CC1,-346,-66,13*,-122,-90,3,3
COc1cc2sc(-c3ccc(S(C)(=O)=O)cc3)c(C(=O)NCCCCO)c2cc1OC,i,i,31*,i,-320,22*,32*
COn1c(-n2nc(C)cc2C)nc2ccccc2c1=O,-4,-1,0,0,-3,.,.
O=C(N[C@@H](Cc1ccccc1)C(=O)OCc1ccccc1)c1nc[nH]c1C(=O)NC(c1ccccc1)c1ccccc1,13,2,0,2,8,.,.
COc1ccc(NC(=O)c2cn(-c3ccccc3)nc2-c2ccncc2)cc1,-6,2,0,1,-1,.,.
O=C(OC12CCCN(C1)/C(=C/c1ccccc1)C2)C1CCCCC1 (stereo not drawn),-20,0,0,-2,-3,.,.
CC1=Nc2ccc(C)c3nc(C)cc(c23)N1c1ccc(C)cc1,i,i,70*,i,-168,2,0
NC(=O)c1cnn(-c2cccc(Cl)c2)c1N,-2,2,0,-6,-2,.,.
Cc1cc(N2CCN(C)CC2)nc2ccc(NC(=S)N3CCN(c4ccc(F)cc4)CC3)cc12,-277,-126,7,-198,-96,.,.
O=C(CC1SCCNC1=O)Nc1cccc(Cl)c1 (stereo not drawn),-3,-2,0,-2,-5,.,.
Cc1ccc(-c2cc(C(=O)OC3CCOC3=O)c3ccccc3n2)c(C)c1 (stereo not drawn),-2,-8,1,-17,1,.,.
COC(=O)[C@]12C[C@H](CC(=O)N3CCC(c4ccccc4)CC3)C(=O)N(Cc3cccc4ccccc34)C1=C[C@H](C(C)(C)C)O[C@@H]2C,0,1,0,2,-4,.,.
CNc1cnc(-c2ccc(F)c(F)c2F)cn1,i,-189,13*,-263,-487,13*,13*
COc1ccc(NS(=O)(=O)c2ccc(S(=O)(=O)N3CCCC3)cc2)cc1,8,1,0,1,3,.,.
O=c1c2ccccc2nc2ccccn12,i,i,50*,i,i,42*,41*
